Laboratory results: the supplement of paper PMC9262897, “Low-cost anti-mycobacterial drug discovery using engineered E. coli” (Nature Communications, 2022)
Structures can show the parent of a compound that is named as a salt. ± gives the standard deviation of the averaged measurements.

Legend:
Assay in all cases: growth (OD600 after 10 h); higher = more growth (less inhibition)
[1] = tested on: E. coli TESEC Alr+ wild-type control; conditions: compound 0.1 mM; raw OD600 reference: median of DMSO wells 0.241, cell-free background 0.041
Procedure: (§1)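 TESEC Mtb Alr E. coli, or the Alr+ wild-type control, in 384-well plates with Prestwick library compounds at 0.1 mM and 1% DMSO, across arabinose induction levels of 1E3 to 1E7 nM. Growth is read as OD600 after 10 h at 37 °C in triplicate biological replicates.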

[2] = tested on: E. coli TESEC Mtb Alr; conditions: compound 0.1 mM
Procedure: as §1

[3] = tested on: E. coli TESEC Mtb Asd; conditions: compound 0.1 mM
Procedure: (§2)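 TESEC E. coli strains in which the native enzyme is deleted and replaced by arabinose-inducible Mtb Asd, DapB, CysH or TrpD, each grown in its selective medium. Strains were screened against the Prestwick library at 0.1 mM and 1% DMSO in 384-well format at low and high arabinose induction. Growth is read as OD600 after 10 h in triplicate.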

[4] = tested on: E. coli TESEC Mtb DapB; conditions: compound 0.1 mM
Procedure: as §2

[5] = tested on: E. coli TESEC Mtb Alr; conditions: compound 0.1 mM; remark: listed apart in the source
Procedure: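 TESEC Mtb Alr E. coli (ΔaraC ΔtolC ΔentC Δalr ΔdadX, arabinose-inducible Mtb Alr) or the Alr+ wild-type control strain, grown in defined M9-fructose medium without D-alanine in 96-well plates with Prestwick library compounds at 0.1 mM and 1% DMSO. Low Alr induction is 0.1 µM arabinose and high induction is 10 mM arabinose.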

[6] = arabinose 1000 nM, raw OD600 reference: median of DMSO wells 0.294, cell-free background 0.041
[7] = arabinose 10000 nM, raw OD600 reference: median of DMSO wells 0.264, cell-free background 0.041
[8] = arabinose 100000 nM, raw OD600 reference: median of DMSO wells 0.201, cell-free background 0.041
[9] = arabinose 1000000 nM, raw OD600 reference: median of DMSO wells 0.193, cell-free background 0.041
[10] = arabinose 10000000 nM, raw OD600 reference: median of DMSO wells 0.146, cell-free background 0.041
[11] = arabinose induction (level): High, raw OD600 reference: median of DMSO wells 0.331, cell-free background 0.041
[12] = arabinose induction (level): Low, raw OD600 reference: median of DMSO wells 0.417, cell-free background 0.041
[13] = arabinose induction (level): High, raw OD600 reference: median of DMSO wells […], cell-free background 0.041
[14] = arabinose induction (level): Low, raw OD600 reference: median of DMSO wells 0.227, cell-free background 0.041
[15] = arabinose 100 nM, raw OD600 reference: median of DMSO wells 0.413, cell-free background 0.052
[16] = arabinose 10000000 nM, raw OD600 reference: median of DMSO wells […], cell-free background 0.052

| Compound | growth [1] | growth [2, 6] | growth [2, 7] | growth [2, 8] | growth [2, 9] | growth [2, 10] | growth [3, 11] | growth [3, 12] | growth [4, 13] | growth [4, 14] | growth [5, 15] | growth [5, 16] |
| --- | --- | --- | --- | --- | --- | --- | --- | --- | --- | --- | --- | --- |
| CC(=O)Oc1ccccc1C(=O)Nc1ncc([N+](=O)[O-])s1 [Nitazoxanide] | 0.0514 ± 0.01 | 0.0462 ± 0.0042 | 0.0417 ± 0.00046 | 0.0425 ± 0.0013 | 0.0434 ± 0.0042 | 0.0448 ± 0.0011 | 0.0632 ± 0.0045 | 0.05953 ± 0.00059 | 0.0545 ± 0.0006 | 0.0559 ± 0.0026 | 0.157 ± 0.039 | 0.0545 ± 0.0013 |
| CC(C)(C(=O)O)c1ccc(C(O)CCCN2CCC(C(O)(c3ccccc3)c3ccccc3)CC2)cc1 (stereo not drawn) [Fexofenadine HCl] | 0.228 ± 0.0075 | 0.314 ± 0.0088 | 0.285 ± 0.0078 | 0.212 ± 0.017 | 0.184 ± 0.011 | 0.157 ± 0.0041 | 0.235 ± 0.015 | 0.348 ± 0.069 | 0.201 ± 0.025 | 0.266 ± 0.036 | 0.431 ± 0.0065 | 0.309 ± 0.013 |
| COc1cc2ncnc(Nc3ccc(F)c(Cl)c3)c2cc1OCCCN1CCOCC1 [Gefitinib] | 0.206 ± 0.013 | 0.294 ± 0.019 | 0.24 ± 0.0039 | 0.198 ± 0.017 | 0.161 ± 0.0089 | 0.162 ± 0.0061 | 0.261 ± 0.026 | 0.454 ± 0.038 | 0.207 ± 0.012 | 0.246 ± 0.0095 | 0.284 ± 0.2 | 0.0533 ± 0.0025 |
| NS(=O)(=O)c1cc(C(=O)O)cc(N2CCCC2)c1Oc1ccccc1 [Piretanide] | 0.243 ± 0.0085 | 0.28 ± 0.0043 | 0.278 ± 0.0094 | 0.22 ± 0.025 | 0.202 ± 0.0072 | 0.134 ± 0.0051 | 0.405 ± 0.0083 | 0.4 ± 0.034 | 0.21 ± 0.029 | 0.245 ± 0.025 | 0.4122 ± 0.0034 | 0.341 ± 0.0064 |
| CC(=O)Oc1cccc2c1C(=O)c1c(OC(C)=O)cc(C(=O)O)cc1C2=O [Diacerein] | 0.122 ± 0.0032 | 0.136 ± 0.011 | 0.161 ± 0.0033 | 0.0638 ± 0.0022 | 0.0904 ± 0.0041 | 0.0642 ± 0.005 | 0.224 ± 0.019 | 0.348 ± 0.045 | 0.208 ± 0.019 | 0.23 ± 0.015 | 0.0492 ± 0.00056 | 0.0619 ± 0.0035 |
| NS(=O)(=O)c1cc2c(cc1C(F)(F)F)NCNS2(=O)=O [Hydroflumethiazide] | 0.2612 ± 0.002 | 0.296 ± 0.0066 | 0.262 ± 0.01 | 0.239 ± 0.011 | 0.1758 ± 0.0006 | 0.147 ± 0.0041 | 0.388 ± 0.036 | 0.442 ± 0.06 | 0.184 ± 0.012 | 0.239 ± 0.028 | 0.406 ± 0.013 | 0.32 ± 0.053 |
| N[C@@H](C(=O)N[C@@H]1C(=O)N2C(C(=O)O)=C(Cl)CC[C@H]12)c1ccccc1 [Loracarbef] | 0.251 ± 0.0037 | 0.318 ± 0.0031 | 0.224 ± 0.0093 | 0.211 ± 0.024 | 0.175 ± 0.0071 | 0.151 ± 0.0052 | 0.362 ± 0.016 | 0.411 ± 0.0062 | 0.226 ± 0.017 | 0.234 ± 0.014 | 0.0487 ± 0.0051 | 0.324 ± 0.024 |
| CN1CCN(c2c(F)cc3c(=O)c(C(=O)O)cn(CCF)c3c2F)CC1 [Fleroxacin] | 0.0517 ± 0.002 | 0.04717 ± 0.00045 | 0.0416 ± 0.0006 | 0.0505 ± 0.0014 | 0.0445 ± 0.00081 | 0.0554 ± 0.00072 | 0.0848 ± 0.0081 | 0.0766 ± 0.014 | 0.0682 ± 0.001 | 0.0599 ± 0.003 | 0.0555 ± 0.0013 | 0.05217 ± 5.8e-05 |
| CN(C)CCOC(c1ccccc1)c1ccccc1.Cn1c(=O)c2[nH]c(Cl)nc2n(C)c1=O [Dimenhydrinate] | 0.213 ± 0.0024 | 0.255 ± 0.012 | 0.226 ± 0.0081 | 0.174 ± 0.011 | 0.134 ± 0.01 | 0.133 ± 0.0031 | 0.261 ± 0.044 | 0.342 ± 0.12 | 0.174 ± 0.0038 | 0.197 ± 0.014 | 0.402 ± 0.008 | 0.319 ± 0.0044 |
| CC(=O)Nc1ccc(OCC(O)CNC(C)C)cc1 (stereo not drawn) [Practolol] | 0.244 ± 0.0047 | 0.307 ± 0.0096 | 0.257 ± 0.0077 | 0.229 ± 0.04 | 0.19 ± 0.016 | 0.145 ± 0.0028 | 0.408 ± 0.04 | 0.424 ± 0.027 | 0.177 ± 0.0065 | 0.22 ± 0.025 | 0.402 ± 0.014 | 0.361 ± 0.0065 |
| CCCCNc1c(C(=O)OCC)c(C)nc2c1cnn2CC [Tracazolate hydrochloride] | 0.15 ± 0.017 | 0.203 ± 0.049 | 0.13 ± 0.037 | 0.197 ± 0.051 | 0.077 ± 0.031 | 0.168 ± 0.031 | 0.165 ± 0.017 | 0.179 ± 0.014 | 0.156 ± 0.0092 | 0.194 ± 0.0047 | 0.366 ± 0.0077 | 0.186 ± 0.042 |
| Cc1ccc(C)c(OCCCC(C)(C)C(=O)O)c1 [Gemfibrozil] | 0.2143 ± 0.0012 | 0.258 ± 0.0058 | 0.22 ± 0.0045 | 0.163 ± 0.0097 | 0.153 ± 0.0071 | 0.121 ± 0.0017 | 0.202 ± 0.051 | 0.214 ± 0.0039 | 0.161 ± 0.029 | 0.195 ± 0.055 | 0.354 ± 0.037 | 0.261 ± 0.011 |
| C[N+]1(CCCCC[N+]2(C)CCCC2)CCCC1 [Pentolinium bitartrate] | 0.24 ± 0.0027 | 0.282 ± 0.017 | 0.275 ± 0.0033 | 0.202 ± 0.014 | 0.1794 ± 0.0012 | 0.143 ± 0.0032 | 0.296 ± 0.037 | 0.424 ± 0.02 | 0.1752 ± 0.00061 | 0.185 ± 0.0091 | 0.415 ± 0.011 | 0.361 ± 0.006 |
| CC(=O)Oc1cc(C(C)C)c(OCCN(C)C)cc1C [Moxisylyte hydrochoride] | 0.219 ± 0.0037 | 0.245 ± 0.055 | 0.273 ± 0.0074 | 0.179 ± 0.017 | 0.155 ± 0.003 | 0.14 ± 0.00075 | 0.297 ± 0.046 | 0.441 ± 0.041 | 0.171 ± 0.0028 | 0.247 ± 0.053 | 0.41 ± 0.0064 | 0.242 ± 0.13 |
